In PubChem BioAssay (EPA / NIEHS):
The source made the active and inactive calls. The calls were made as follows: active = hit-call score of the fitted dose curve at least 0.9, where 1 is the maximum; inactive = score below 0.9.

Experiments:
[1] = CEETOX_H295R_CORTISOL: CeeTox H295R High-throughput Steroidogenesis Assay for Cortisol (AID 2283438); settings: actives raise or lower the signal;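 also: cortisol secreted into medium quantified by LC-MS/MS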
Method in brief: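 Forskolin-primed H295R cells (10 uM, 48 h) treated 48 h with test chemical in 0.1% DMSO. Cortisol in medium quantified by MTBE extraction and HPLC-MS/MS; bidirectional fit vs DMSO, MTT viability in same wells.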

[2] = CEETOX_H295R_DOC: CeeTox H295R High-throughput Steroidogenesis Assay for DOC (AID 2283439); settings: actives raise or lower the signal
Method in brief: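 H295R cells prestimulated 48 h with 10 uM forskolin, then exposed 48 h to test chemical (0.1% DMSO final). Medium 11-deoxycorticosterone measured by HPLC-MS/MS after MTBE extraction; bidirectional fit vs DMSO, viability checked by MTT in same wells.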

[3] = CEETOX_H295R_PROG: CeeTox H295R High-throughput Steroidogenesis Assay for Progesterone (PROG) (AID 2283442); settings: actives raise or lower the signal;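 as to AC50: human H295R adrenal cells primed with 10 µM forskolin before dosing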
Method in brief: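 Progesterone read-out: HPLC-MS/MS on MTBE extracts of conditioned medium after 48 h chemical exposure of forskolin-primed (10 uM, 48 h) H295R cells. Gain or loss of signal was fitted relative to DMSO baseline.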

[4] = read-out: Tumor necrosis factor receptor superfamily member 6 (Homo sapiens) (UniProt P25445); test: LTEA_HepaRG_FAS: Life Technologies and Expression Analysis (LTEA) Assay for Fas cell surface death receptor (FAS) using HepaRG (AID 2283447); settings: mRNA level, 48 h; actives raise or lower the signal
Method in brief: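 Differentiated human HepaRG cells, pre-cultured 48 h, were exposed in duplicate for 48 h to 8-point half-log concentrations (top 100 uM, 0.5% DMSO) in serum-free induction medium; FAS mRNA measured by qRT-PCR, normalized to ACTB/GAPDH/POLR2A, bidirectional fit versus DMSO.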

[5] = read-out: Fatty acid synthase (Homo sapiens) (UniProt P49327); test: LTEA_HepaRG_FASN: Life Technologies and Expression Analysis (LTEA) Assay for Fatty Acid Synthase (FASN) using HepaRG (AID 2283448); settings: mRNA level, 48 h; actives raise or lower the signal
Method in brief: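 Differentiated HepaRG cells in serum-free induction medium exposed 48 h in duplicate to eight half-log concentrations, top 100 uM, 0.5% DMSO. FASN mRNA by qRT-PCR normalised to ACTB, GAPDH, POLR2A; bidirectional fit versus DMSO.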

[6] = read-out: Cyclin D2 (CCND2), CCND2 (gene 894); test: LTEA_HepaRG_CCND2: Life Technologies and Expression Analysis (LTEA) Assay for Cyclin D2 (CCND2) using HepaRG (AID 2283449); settings: mRNA level, 48 h; actives raise or lower the signal;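 also: CCND2 transcript measured by TaqMan qRT-PCR and normalised to three housekeeping genes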
Method in brief: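 Differentiated human HepaRG cells were exposed for 48 h in serum-free induction medium to eight half-log concentrations topping at 100 uM (0.5% DMSO vehicle). CCND2 mRNA was quantified by TaqMan qRT-PCR, normalised to ACTB, GAPDH and POLR2A, and fitted bidirectionally against DMSO.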

[7] = read-out: Cyclin Dependent Kinase Inhibitor 1A (CDKN1A), CDKN1A (gene 1026); test: LTEA_HepaRG_CDKN1A: Life Technologies and Expression Analysis (LTEA) Assay for Cyclin Dependent Kinase Inhibitor 1A (CDKN1A) using HepaRG (AID 2283450); settings: mRNA level, 48 h; actives raise or lower the signal
Method in brief: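 HepaRG, 48 h dosing, 8-pt half-log series from 100 uM top, 0.5% DMSO vehicle, duplicates. Readout: TaqMan qRT-PCR of CDKN1A transcript, housekeeping-normalized (ACTB, GAPDH, POLR2A). Up/down curve fit relative to DMSO.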

[8] = read-out: Cyclin D1 (CCND1), CCND1 (gene 595); test: LTEA_HepaRG_CCND1: Life Technologies and Expression Analysis (LTEA) Assay for Cyclin D1 (CCND1) using HepaRG (AID 2283451); settings: mRNA level, 48 h; actives raise or lower the signal;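 as to AC50: TaqMan qRT-PCR transcript level normalised to ACTB GAPDH and POLR2A housekeeping genes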
Method in brief: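 qRT-PCR (Fluidigm 96.96 array) read-out of transcript level, housekeeping-normalized (ACTB/GAPDH/POLR2A). HepaRG cells, 48 h chemical exposure, 8-point half-log series from 100 uM, 0.5% DMSO vehicle; gain or loss relative to DMSO baseline.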

[9] = CEETOX_H295R_ESTRADIOL: CeeTox H295R High-throughput Steroidogenesis Assay for Estradiol (AID 2283440); settings: actives raise or lower the signal;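 also: estradiol secreted into medium quantified by LC-MS/MS after dansyl derivatisation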
Method in brief: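 H295R, 48 h forskolin (10 uM) prestim → 48 h compound, 0.1% DMSO final. Estradiol in medium: MTBE extraction, dansyl chloride derivatization, LC-MS/MS. Fit bidirectional vs DMSO baseline; MTT viability in same wells.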

[10] = CEETOX_H295R_ESTRONE: CeeTox H295R High-throughput Steroidogenesis Assay for Estrone (AID 2283441); settings: actives raise or lower the signal;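 also: estrone secreted into medium measured by LC-MS/MS after dansyl derivatization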;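 as to AC50: human adrenal H295R cells prestimulated with forskolin for two days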
Method in brief: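 H295R cells prestimulated 48 h with 10 uM forskolin, then exposed 48 h to chemicals in 0.1% DMSO final; estrone in medium extracted with MTBE, dansyl-derivatized, quantified by HPLC-MS/MS; bidirectional fitting versus DMSO, viability by MTT.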

Measured: AC50

Chain of Fatty acid synthase (Homo sapiens) (P49327 whole entry, looked up): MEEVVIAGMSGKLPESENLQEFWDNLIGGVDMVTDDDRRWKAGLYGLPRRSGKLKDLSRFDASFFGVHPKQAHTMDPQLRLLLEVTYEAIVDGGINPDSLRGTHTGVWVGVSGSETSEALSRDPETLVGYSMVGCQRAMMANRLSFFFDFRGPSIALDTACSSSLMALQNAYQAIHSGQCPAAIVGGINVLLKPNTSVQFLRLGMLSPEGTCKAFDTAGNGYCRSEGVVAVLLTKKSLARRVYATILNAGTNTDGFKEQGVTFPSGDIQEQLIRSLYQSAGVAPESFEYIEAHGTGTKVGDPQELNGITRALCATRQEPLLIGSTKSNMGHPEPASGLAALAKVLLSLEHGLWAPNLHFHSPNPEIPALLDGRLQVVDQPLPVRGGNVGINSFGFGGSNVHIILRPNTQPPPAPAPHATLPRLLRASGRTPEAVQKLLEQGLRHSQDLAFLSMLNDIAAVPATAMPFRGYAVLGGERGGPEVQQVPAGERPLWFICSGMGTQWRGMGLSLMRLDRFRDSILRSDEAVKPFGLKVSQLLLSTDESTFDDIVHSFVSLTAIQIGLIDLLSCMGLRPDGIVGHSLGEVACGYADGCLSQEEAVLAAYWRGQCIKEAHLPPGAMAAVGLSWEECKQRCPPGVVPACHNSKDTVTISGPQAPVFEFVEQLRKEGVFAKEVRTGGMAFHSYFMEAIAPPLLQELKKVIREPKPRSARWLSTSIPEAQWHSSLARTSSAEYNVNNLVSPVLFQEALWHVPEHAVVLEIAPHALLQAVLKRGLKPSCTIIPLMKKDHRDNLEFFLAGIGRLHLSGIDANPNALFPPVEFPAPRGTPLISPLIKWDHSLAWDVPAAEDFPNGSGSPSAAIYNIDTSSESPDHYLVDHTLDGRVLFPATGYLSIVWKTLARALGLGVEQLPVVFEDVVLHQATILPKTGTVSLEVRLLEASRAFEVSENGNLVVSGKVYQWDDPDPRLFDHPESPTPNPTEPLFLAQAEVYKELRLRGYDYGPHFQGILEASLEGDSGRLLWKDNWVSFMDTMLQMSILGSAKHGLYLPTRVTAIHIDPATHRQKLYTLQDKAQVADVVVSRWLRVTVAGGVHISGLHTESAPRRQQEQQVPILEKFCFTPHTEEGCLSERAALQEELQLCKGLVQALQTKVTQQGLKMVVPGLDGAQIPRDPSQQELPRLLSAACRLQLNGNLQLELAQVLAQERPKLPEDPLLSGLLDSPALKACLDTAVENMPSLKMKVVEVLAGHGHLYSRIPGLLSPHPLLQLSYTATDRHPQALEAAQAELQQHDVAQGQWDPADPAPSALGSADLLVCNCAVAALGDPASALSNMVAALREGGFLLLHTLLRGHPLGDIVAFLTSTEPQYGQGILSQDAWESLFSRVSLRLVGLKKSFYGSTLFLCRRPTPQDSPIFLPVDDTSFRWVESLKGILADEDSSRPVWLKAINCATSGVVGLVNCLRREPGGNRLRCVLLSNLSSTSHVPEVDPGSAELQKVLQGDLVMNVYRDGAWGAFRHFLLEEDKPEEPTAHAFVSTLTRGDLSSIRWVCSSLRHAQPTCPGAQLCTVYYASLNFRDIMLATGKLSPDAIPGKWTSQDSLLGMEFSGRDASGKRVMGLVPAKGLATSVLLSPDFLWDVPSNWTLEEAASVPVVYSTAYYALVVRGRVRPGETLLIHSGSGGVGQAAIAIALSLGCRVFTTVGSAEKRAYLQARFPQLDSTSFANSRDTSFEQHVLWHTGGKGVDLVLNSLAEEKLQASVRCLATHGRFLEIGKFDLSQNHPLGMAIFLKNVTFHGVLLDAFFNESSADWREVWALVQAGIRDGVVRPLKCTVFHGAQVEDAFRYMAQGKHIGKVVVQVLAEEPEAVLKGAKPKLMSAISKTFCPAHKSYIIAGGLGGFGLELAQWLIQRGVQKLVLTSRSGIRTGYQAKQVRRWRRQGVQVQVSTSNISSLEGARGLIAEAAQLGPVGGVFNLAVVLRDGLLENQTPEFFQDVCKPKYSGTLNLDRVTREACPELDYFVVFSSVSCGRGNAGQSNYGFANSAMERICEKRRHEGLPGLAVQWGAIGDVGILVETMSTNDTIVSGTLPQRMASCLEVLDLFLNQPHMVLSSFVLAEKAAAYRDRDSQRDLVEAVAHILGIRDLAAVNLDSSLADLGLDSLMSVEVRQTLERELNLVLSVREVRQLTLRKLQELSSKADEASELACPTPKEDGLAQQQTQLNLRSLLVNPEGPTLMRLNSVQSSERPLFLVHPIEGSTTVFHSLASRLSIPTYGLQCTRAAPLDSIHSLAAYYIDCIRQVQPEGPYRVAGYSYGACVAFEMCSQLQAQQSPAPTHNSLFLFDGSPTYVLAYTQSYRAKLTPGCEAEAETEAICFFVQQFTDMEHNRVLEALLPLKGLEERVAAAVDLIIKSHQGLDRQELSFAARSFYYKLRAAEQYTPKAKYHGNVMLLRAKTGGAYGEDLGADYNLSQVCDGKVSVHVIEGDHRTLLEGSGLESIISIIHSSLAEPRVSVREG

Nc1ccc(Cl)cc1N
inactive: [1] | [2] | [6] | [8]
active: [3] 1.89 µM | [4] 13.3 µM | [5] 37.9 µM | [7] 11.4 µM

Nc1ccc(Cc2ccc(N)cc2)cc1
active: [1] 24 µM | [2] 65.5 µM | [3] 3.84 µM
inactive: [4] | [5] | [7] | [8]

COP(=S)(OC)SCN1C(=O)c2ccccc2C1=O
not listed: [9] | [10]
inactive: all other assays above

CC(C)(O)c1cnn2c(-c3ccc(F)c(-c4c(F)cccc4C#N)c3)cnc2n1
active: [3] 0.251 µM
not listed: [9] | [10]
inactive: all other assays above

O=C(Oc1ccc(Br)cc1)N1CCN2CCC1CC2
active: [2] 1.06 µM | [3] 1.3 µM | [5] 75.9 µM
not listed: [9] | [10]
inactive: all other assays above

c1ccc(NNc2ccccc2)cc1
not listed: [2] | [9] | [10]
inactive: all other assays above

[As]#[In]
not listed: [1] | [9] | [10]
inactive: all other assays above

Cc1cc(N=Nc2ccccc2C)ccc1N
active: [3] 2.5 µM | [4] 3.37 µM | [5] 2.9 µM | [7] 3.36 µM | [8] 39.2 µM
inactive: [1] | [2] | [6]

CC(C)(C)C(O)(CCc1ccc(Cl)cc1)Cn1cncn1 (centres undefined)
active: [1] 5.75 µM | [2] 0.26 µM | [3] 0.121 µM | [5] 3.08 µM | [7] 88.7 µM
inactive: [4] | [6] | [8]

Cn1cc(-c2ccccc2)c(=O)c(-c2cccc(C(F)(F)F)c2)c1
active: [5] 9.92 µM | [7] 63.8 µM
not listed: [9] | [10]
inactive: all other assays above

Cc1ccc(N=C=O)cc1N=C=O
active: [5] 15.9 µM | [7] 72.2 µM
not listed: [9] | [10]
inactive: all other assays above

CCCCCOC(=O)c1ccccc1C(=O)OCCCCC
not listed: [1]
inactive: all other assays above

CCOC(=O)[C@]1(c2ccccc2)Oc2ccccc2[C@@H]1N
inactive: [3] | [6]
active: [1] 2.9 µM | [2] 2.52 µM | [5] 41.6 µM | [7] 78.3 µM | [8] 77.5 µM

CCCCCCCCCCCCCN1CC(C)OC(C)C1 (centres undefined)
active: [2] 6.39 µM | [3] 8.46 µM
inactive: all other assays above

N#CC(Br)(Br)C(N)=O
active: [3] 50 µM
inactive: [4] | [5] | [6] | [7] | [8]

O=P(OCCCl)(OCCCl)OCCCl
not listed: [9] | [10]
inactive: all other assays above

c1ccc(N=Nc2ccccc2)cc1
inactive: [1] | [4] | [5] | [6] | [7] | [8]

O=[N+]([O-])c1ccc(Oc2ccc(Cl)cc2Cl)cc1
active: [5] 50 µM
not listed: [1] | [9] | [10]
inactive: all other assays above

CCOc1cccc(C2(N3CCN(c4ccccc4)CC3)CCC(C)CC2)c1 (centres undefined)
active: [2] 29.8 µM | [3] 35.5 µM
not listed: [9] | [10]
inactive: all other assays above

O=C(Nc1ccccc1)c1ccccc1I
active: [2] 25.7 µM | [3] 7.28 µM | [5] 13.2 µM | [8] 22 µM
inactive: all other assays above

Oc1ccc2ccc3cccc4ccc1c2c34
active: [1] 35.7 µM | [2] 12.9 µM
not listed: [9] | [10]
inactive: all other assays above

CNC(=O)Oc1cccc2c1OC(C)(C)C2
active: [10] 494 nM
inactive: all other assays above
